Bioassay records (PubChem)
Only some compounds are listed: those with a hit (about 1.5% of all), similar ones and a draw of the others.
MbtI inh: MbtI salicylate synthase inhibition; P9WFX0; purified MbtI enzyme, fluorescence intensity read-out; inhibition, % (no concentration beside the values); actives 0.89% (n = 100,000); in the data active = inhibition mostly above about 56%, no sharp cut-off; inactive = mostly below about 77%
Polio RdRp inh: poliovirus RNA polymerase inhibition; P03300; poliovirus polymerase elongation, fluorescence polarization; active compounds read low; % elongation, % (compound at 16.7 µg/mL); actives 0.66% (n = 150,000); in the data active = % elongation below about 90%
Target sequence (P03300 1749-2209 limits assumed): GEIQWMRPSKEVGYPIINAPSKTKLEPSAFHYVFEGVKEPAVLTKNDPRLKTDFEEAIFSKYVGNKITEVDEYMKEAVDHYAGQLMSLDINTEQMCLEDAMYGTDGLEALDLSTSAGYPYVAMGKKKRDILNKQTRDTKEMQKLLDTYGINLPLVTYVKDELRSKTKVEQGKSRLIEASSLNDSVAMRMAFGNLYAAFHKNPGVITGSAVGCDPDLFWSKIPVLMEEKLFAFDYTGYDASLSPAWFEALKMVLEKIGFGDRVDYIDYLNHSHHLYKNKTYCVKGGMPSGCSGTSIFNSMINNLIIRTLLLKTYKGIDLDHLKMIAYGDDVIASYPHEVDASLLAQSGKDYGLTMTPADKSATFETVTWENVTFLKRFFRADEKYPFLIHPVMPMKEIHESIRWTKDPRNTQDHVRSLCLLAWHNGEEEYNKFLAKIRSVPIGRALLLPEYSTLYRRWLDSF
Mtb MenB inh: blocks the Mycobacterium tuberculosis MenB enzyme; AID 540299; MenB enzyme assay, absorbance read-out; inhibition, % (no concentration beside the values); actives 0.43% (n = 100,000); P9WNP5; in the data active = inhibition above about 21%, passing the limit was not always enough
AID504770: E. coli YBA685 growth inhibition, screen for V. cholerae RctB inhibitors; E. coli YBA685 rctB-dependent plasmid, OD600 growth, 3 h; active compounds read low; z-score (no concentration beside the values); actives 0.27% (n = 130,000); in the data active = z-score below about -2, passing the limit was not always enough
The depositor's hits bear a star; · = not tested or not shown.

SMILES	MbtI inh	Polio RdRp inh	Mtb MenB inh	AID504770
CC1CN(C(=S)NCCc2ccccc2)CC(C)O1 (stereo not given)	9.1	98.0	7.1	0
O=c1[nH]c(=S)n(-c2cccc(Cl)c2)c2c1CN(C1CCCC1)CN2	16.0	99.0	51.6*	-0.35
CC1C(=O)NN=C1C(=O)N/N=C\c1cccnc1 (stereo not given)	36.7	99.0	34.7*	0.25
Cc1ccc(-n2c(=O)c3ccc(C(=O)NCc4ccccc4Cl)cc3n(CC(N)=O)c2=O)cc1	·	104.0	·	·
Cc1nc(NCCNC(=O)c2ccco2)c2c(C)c(C)sc2n1	18.0	102.0	22.2	1.1
Cc1ccc(C2=NS(=O)(=O)N(C)C(C(=O)Nc3sc4c(c3C(N)=O)CCCC4)=C2)cc1	57.8*	94.0	-66.6	-0.15
CC(CO)(CO)NC(=S)Nc1ccc(F)c(Cl)c1	55.4*	107.0	0.4	0.25
O=C1C=CC(=O)C(c2ccc(C(=O)O)cc2)=C1	90.5*	97.0	-2.7	0.2
N#CC(C#N)=Cc1c(Cl)nc2sccn12	-7.8	67.0*	-105.3	-1.35
Cc1ccc(NC(=O)CSc2nc(=O)n(Cc3ccco3)c3c2CCC3)cc1F	·	76.0*	·	·
COCc1cc(C)nc2sc3c(=O)[nH]c(-c4ccccc4O)nc3c12	·	100.0	4.1	-0.65
Cc1csc2nc(-c3cccc(NC(=O)c4ccc(S(N)(=O)=O)cc4)c3)cn12	·	107.0	·	·
Cc1ccc2c(c1)NC(=O)C(CC(=O)NCCCN1CCN(c3cc(Cl)ccc3C)CC1)O2 (stereo not given)	10.7	104.0	-7.4	0.55
C1CCN(c2nc(N3CCCC3)nc(N3CCNCC3)n2)C1	-21.6	100.0	32.8*	0.1
S=c1n(CN2CCOCC2)c2ccccc2n1-c1ccccc1	99.0*	72.0*	-6.9	0.2
Cc1cc(C)n(C(C)CNC(=O)c2ccccc2)n1 (stereo not given)	-9.0	104.0	-48.2	-0.85
COc1ccc(NC(=O)CCc2nc3cc(S(=O)(=O)N4CCCCC4)ccc3n2C)cn1	95.0*	79.0	-26.5	0.4
N/C(=N\NS(=O)(=O)c1ccccc1)c1ccccn1	6.8	104.0	-13.3	1.15
Nc1nc2ccccc2n1Cc1ccc(Cl)c(Cl)c1	·	102.0	-16.4	-4.2*
O=C(Oc1ccccc1Cl)C1COc2ccccc2O1 (stereo not given)	-8.3	102.0	-2.2	-0.75
COC(=O)c1scc2c(SCc3ccccc3)cc(C(F)(F)F)nc12	-37.5	103.0	-29.2	1.15
Cc1cccc(-c2nsc(SCC(=O)N3CCCCC3)n2)c1	49.4	102.0	6.0	0
O=c1[nH]c(-c2ccccc2O)nc2sc3c(c12)CCCC3	·	89.0*	-4.3	-0.2
CCCCN(CC)CCCNC(=O)c1cc2c(-c3ccc(OC)c(OC)c3)nn(C)c2s1	·	80.0*	·	·
Clc1ccc(Cl)c(-c2nn3c(Cn4nnc5ccccc54)nnc3s2)c1	93.0*	102.0	-96.0	1.35
SMILES	MbtI inh	Polio RdRp inh	Mtb MenB inh	AID504770
Cc1nn(C(C)CN)c(C)c1C (stereo not given)	-2.6	101.0	34.3*	1.9
O=C(Nc1ccccc1)N1CCCCC1	-9.4	101.0	2.0	-0.85
OCCNc1ccc(Cl)cc1	-4.9	104.0	1.0	0
CC1=C(C(=O)Nc2ccccc2)C(c2ccco2)C(C#N)=C(SCC(=O)Nc2ccccc2)N1 (stereo not given)	16.9	102.0	39.4*	-0.4
COC(=O)c1sc(NC(=O)C(F)(F)F)c(C(=O)OC)c1C	17.0	104.0	0.2	-0.55
Cc1ccc(CC(=O)Nc2ccc3c(c2)N(C)C(=O)c2ccccc2S3)cc1	·	70.0*	·	·
COc1cccc(C(=O)CC#N)c1	-8.2	104.0	-0.1	-0.65
O=C(CCCn1sc2ccccc2c1=O)NCc1cccs1	81.6*	105.0	-12.9	0.65
O=C1C=CC(=O)C(Nc2ccccc2)=C1	98.7*	100.0	·	-0.2
CCOC(=O)c1c(NC(=O)c2cc(CC(C)C)on2)sc(C(C)=O)c1C	·	81.0*	·	·
O=[n+]1c2c(n([O-])c3ccccc31)CCC2	14.1	100.0	5.0	-3.35*
O=C(Nc1cccc(F)c1)[C@H](CSCc1ccccc1)N1Cc2ccccc2C1=O	·	84.0*	·	·
CC(=O)N1c2ccccc2NC(=O)C1CC(=O)Nc1ccccc1Cl (stereo not given)	-19.1	98.0	-1.0	-1
CCCc1cc(NC(C)c2ccccc2)n2c(nc3ccccc32)c1C#N (stereo not given)	-139.6	104.0	-40.9	2
CC1=C/C(=C/N(C)c2ccccc2)C(=O)S1	28.0	100.0	-147.2	-0.7
CCOC(=O)c1c(NC(=O)c2ccc(Br)cc2)sc2c1CCCC2	·	87.0*	·	·
O=C(Cc1cnn(-c2ccccc2)c1)c1ccc(O)c(O)c1O	81.6*	100.0	-6.6	0.65
COc1cc(CN(C)Cc2cc(=O)n3ccsc3n2)ccc1OC(F)F	3.0	104.0	1.9	0.2
Cc1ccc(NC(=O)CN(C)S(=O)(=O)c2ccc3c(c2)n(C)c(=O)c(=O)n3C)cc1F	·	102.0	·	·
CCN(CC)c1ccc(NS(=O)(=O)c2cc3[nH]c(=O)c(=O)[nH]c3cc2C)c(C)c1	·	85.0*	·	·
C=CCn1c(N)nc2c1c(=O)n(C)c(=O)n2C	-4.9	101.0	49.4*	-0.6
O=C(CSC1=NCCN1)C1COc2ccccc2O1 (stereo not given)	22.1	101.0	84.0*	-0.85
CCOc1ccc(C(=O)c2cn(Cc3ccccc3)c3c(F)cc(F)cc3c2=O)cc1	·	103.0	·	·
Cc1cc(C)n2c(Nc3c(C)cccc3C)c(-c3ccsc3)nc2n1	·	113.0	·	·
Cc1ccc(O)c(C(=O)c2cnn(-c3nc(C)cc(=O)[nH]3)c2)c1	193.0	100.0	-24.0	1.8
SMILES	MbtI inh	Polio RdRp inh	Mtb MenB inh	AID504770
COc1ccccc1-c1nnc(SCC(=O)c2ccc(F)cc2)n1-c1ccccc1	·	83.0*	·	·
Cc1cccc(NC(=O)c2c(NC(=O)c3ccccc3)sc3c2CCCC3)c1	·	75.0*	·	·
COC(=O)Cn1ncc(N2CCc3ccccc3C2)c(Cl)c1=O	18.8	100.0	-2.2	-0.95
COc1ccc(CNC(=O)CCC2CCCC2)cc1OC	-37.3	101.0	10.6	0.2
COc1ccc(C(=O)NCc2cn3ccc(C)cc3n2)cc1	·	107.0	·	·
CCOC1(O)C(=O)c2ccccc2C(=O)C1(O)OCC (stereo not given)	78.6	·	·	-1.25
COc1ccc(OC)c(C(=O)CSC#N)c1	-45.3	103.0	-4.9	1.9
CC(C)CCNC(=O)C1CCN(Cc2cccc(OCc3ccccc3)c2)CC1	·	74.0*	-6.6	-0.6
Cc1cc(C(=S)NC(=O)c2ccccc2)c(C)n1C	65.3*	102.0	-17.6	0.8
N#Cc1c(NCSCc2ccccc2)sc2c1CCCCC2	·	69.0*	-11.9	-0.15
Cc1nc(SCC(=O)Nc2cccc(C(F)(F)F)c2)[nH]c(=O)c1C	13.3	103.0	-8.1	-0.5
COCc1cc(C)nc(OCC(=O)OC)c1C#N	·	·	·	-0.85
CC1=C(C)C(=O)C(NCc2ccccn2)=CC1=O	8.3	66.0*	-1.7	-0.3
c1ccc(OCc2nn3c(-c4ccccc4)nnc3s2)cc1	86.3*	96.0	-45.1	0.55
